Compound activity: PubChem BioAssay, several laboratories
This is a sample that favours compounds with a hit; in the whole collection about 1.1% have one here.
Y pestis TopoI – inhibitors of Yersinia pestis topoisomerase I; Y. pestis Topo-I cleavage product accumulation, plate reader; activity, % at 10 µM; actives 0.064% (n = 360,000); AID 504884; in the data active means activity above about 50%, passing the limit was not always enough
BJeLR viability – kills HRASV12-expressing BJeLR cells. BJeLR (HRASV12) viability, CellTiter-Glo ATP luminescence, 48 h. inhibition, % (test concentration not listed). actives 0.17% (n = 300,000); in the data active means inhibition above about 50%
BioA inh – BioA (M. tuberculosis) enzyme inhibition | AID 602481 | actives 0.096% (n = 360,000) | purified M. tuberculosis BioA enzyme, plate reader | inhibition, % at 9.99 µM; in the data active means inhibition above about 40%
CCHF vOTU inh – CCHFV vOTU protease inhibition. actives 0.55% (n = 370,000). inhibition, % at 11.5 µM. AID 651958. Pep-AMC fluorescence; in the data active means inhibition above about 30%
RecA splice inh – Mtb RecA intein splicing inhibition; P9WHJ3; AID 2221; actives 0.75% (n = 290,000); inhibition, % (test concentration not listed); cell-free RecA intein splicing, fluorescence; in the data active means inhibition above about 30%
Mtb betalactam – beta-lactam sensitization of Mtb H37Rv; inhibition, % at 25 µM; M. tuberculosis H37Rv growth with meropenem, percent inhibition; actives 0.27% (n = 330,000); AID 434955; call rule not given here;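 further: growth measured after seven days incubation then overnight dye step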
Numbers stand for hits; n = inactive; u = inconclusive; x = no result given.

SMILES	Y pestis TopoI	BJeLR viability	BioA inh	CCHF vOTU inh	RecA splice inh	Mtb betalactam
COc1ccc2nc(-c3ccccc3)cc(OC)c2c1	n	n	x	n	n	u
CN1/C(=C\C=Nc2ccccc2)C(C)(C)c2ccccc21	n	n	n	n	n	n
CC(C)(C)c1ccc(/C=C2\SC(=O)N(CCNC(=O)c3cccc(S(=O)(=O)N4CCOCC4)c3)C2=O)cc1	n	n	n	x	31	n
CC(=O)c1ccc(Sc2nnnn2-c2ccccc2)c([N+](=O)[O-])c1	n	n	x	n	31	n
CO[C@@H]1CN(C)C(=O)c2ccc(NS(C)(=O)=O)cc2OC[C@@H](C)N(Cc2cccnc2)C[C@H]1C	x	x	n	x	x	x
CCCCC(=O)NC(c1ccc(N(C)C)cc1)c1ccc2cccnc2c1O (stereo unspecified)	n	57.1	n	n	x	n
Brc1ccc(Cn2c(-c3ccc(Br)o3)nc3ccccc32)o1	n	n	x	n	30	x
Cc1cccc(OCC(O)Cn2ccnc2C)c1 (stereo unspecified)	66	n	n	n	n	n
CC(=O)c1ccc2c(c1)C1C=CCC1C(C(=O)O)N2 (stereo unspecified)	n	x	x	50	x	x
COc1ccc(-c2ccc3c(c2)[C@H]2[C@H](CCN2S(=O)(=O)c2ccccc2C)[C@H](CO)N3)cc1	x	x	n	x	x	x
Cn1c(COc2ccccc2O)[n+](C)c2ccccc21	n	n	n	n	n	n
C[C@H]1CN([C@@H](C)CO)C(=O)c2cc(-c3ccccc3)cnc2O[C@@H]1CN(C)C(=O)Cc1ccccc1	x	x	n	x	x	x
Cc1ccc(S(=O)(=O)NC(=O)c2ccc(F)cc2)c(C)c1	n	n	n	n	n	n
O=C(O)c1cccc(NC(=S)NC(NC(=O)c2cccc([N+](=O)[O-])c2)C(Cl)(Cl)Cl)c1 (stereo unspecified)	n	n	n	n	n	n
COc1cccc(/C=C/C(=O)c2ccc(NS(=O)(=O)c3ccc(C)cc3)cc2)c1	n	n	n	n	34	n
CC(C)C#Cc1cnc2c(c1)C(=O)N([C@H](C)CO)C[C@H](C)[C@H](CN(C)C(=O)c1ccc3c(c1)OCO3)O2	x	x	n	x	x	x
O=S(=O)(c1ccc(NC(=S)NCc2cccnc2)cc1)N1CCCCC1	n	62	n	n	n	n
COc1ccc2[nH]c(C)c(C(=O)CN3CCN(C/C=C/c4ccccc4)CC3)c2c1	n	n	n	30.7	n	n
CC(C)(C)c1ccc(C(=O)Cn2cnnc2C#N)cc1	n	n	n	n	34	n
C[C@@H]1CN([C@H](C)CO)C(=O)c2cc(C#Cc3cccnc3)cnc2O[C@H]1CN(C)C	x	x	n	x	x	x
Cc1noc2ncnc(N3CCCC3)c12	n	n	n	n	n	n
CC=Cc1ccc2n(c1=O)C[C@H]1[C@H](CO)[C@@H](C(=O)NCC3CC3)[C@@H]2N1Cc1ccncc1 (mixture of isomers)	x	x	n	x	x	x
Cc1ccc(NC(=O)CCl)cc1S(=O)(=O)N1CCCCCC1	n	n	x	n	52	n
CC1CC(C)CN(S(=O)(=O)c2ccc(C(=O)NCCCn3ccnc3)cc2)C1 (stereo unspecified)	n	109	n	x	n	n
CN(C)c1ccc(NC(=O)C2C3C=CC(C3)C2C(=O)O)cc1 (stereo unspecified)	n	n	n	78	n	n
SMILES	Y pestis TopoI	BJeLR viability	BioA inh	CCHF vOTU inh	RecA splice inh	Mtb betalactam
Cc1cccc(CS(=O)(=O)c2ncc(Cl)c(C(=O)NCc3ccccc3)n2)c1	n	n	n	n	n	n
O=C(C[n+]1ccccc1)N/N=C/c1ccccc1[N+](=O)[O-]	n	n	x	n	n	n
CC[C@@]1(O)C(=O)OCc2c1cc1n(c2=O)Cc2cc3c(N)cccc3nc2-1	n	77.6	n	n	n	n
C[C@H]1CN([C@@H](C)CO)S(=O)(=O)c2ccc(C#CC3CC3)cc2O[C@@H]1CN(C)Cc1ccccc1	x	x	n	x	x	x
O=C(CCl)N1c2ccccc2SCC1c1ccccc1 (stereo unspecified)	n	n	n	n	n	n
CCOc1cc(/C=C2\C(=N)N3N=C(S(=O)(=O)CC)SC3=NC2=O)ccc1OC(=O)c1ccco1	n	n	n	n	31	n
Cc1ccc(N=Cc2c(C)[nH]n(-c3nc4ccccc4[nH]3)c2=O)cc1	n	103	n	n	n	n
COC(=O)C1=C(C)N(Cc2cccc(C(F)(F)F)c2)C(=NCc2ccc(OC)cc2)NC1c1ccc(F)cc1 (stereo unspecified)	x	x	x	n	x	x
O=C(Cc1ccc([N+](=O)[O-])cc1)N/N=C/c1ccc([N+](=O)[O-])o1	n	55	x	n	n	n
C[C@H](CO)N1C[C@H](C)[C@@H](CN(C)S(=O)(=O)c2ccc(Cl)cc2)Oc2c(NC(=O)c3cnccn3)cccc2C1=O	x	x	n	x	x	x
COc1ccc(C2C(C#N)=C(N)Oc3c2c(C)nn3-c2ccccc2)cc1Cn1nc(C)c([N+](=O)[O-])c1C (stereo unspecified)	n	n	n	n	54	n
CC1(C)CC(=O)C(Br)=C(O)C1	n	x	x	n	x	x
Cc1ccc(S(=O)(=O)N[C@@H]2CC[C@H](CC(=O)NCc3ccccc3F)O[C@H]2CO)cc1	x	x	n	x	x	x
O=C(C[C@@H]1CC[C@@H]2[C@H](COC[C@H](O)CN2S(=O)(=O)c2cccc(Cl)c2)O1)N1CCOCC1	x	x	n	x	x	x
O=Cc1[nH]c2ccccc2c1N(C(=O)CCl)c1ccc([N+](=O)[O-])cc1	n	111	n	n	n	n
CC(C)CCn1c(N)c(C(=O)NCc2cccs2)c2nc3ccccc3nc21	n	n	n	x	88	n
CN(C[C@@H]1N[C@H](CO)[C@@H]1c1ccc(C2=CCCC2)cc1)S(C)(=O)=O	x	x	n	x	x	x
CCCc1cn(CC[C@@H]2CC[C@H](NS(=O)(=O)c3ccccc3Cl)[C@@H](CO)O2)nn1	x	x	n	x	x	x
CCOc1ccc(C2C(C#N)=C(N)Oc3n[nH]c(C)c32)cc1OC(=O)C1CC1 (stereo unspecified)	n	n	n	n	66	n
C[C@@H]1CCCCO[C@@H](CN(C)C(=O)Nc2ccc3c(c2)OCO3)[C@H](C)CN([C@H](C)CO)C(=O)c2cc(NS(=O)(=O)c3cn(C)cn3)ccc2O1	x	x	n	x	x	x
CCOc1ccc(C(CC(=O)O)NC(=O)C2c3ccccc3Oc3ccccc32)cc1 (stereo unspecified)	n	n	n	n	n	n
CCCc1[nH]nc2c1C(c1ccc(OC(=O)N3CCOCC3)c(OC)c1)C(C#N)=C(N)O2 (stereo unspecified)	n	n	n	n	42	n
Cn1ncc2c(O/N=C(\N)c3ccc(C(C)(C)C)cc3)ncnc21	n	99	n	x	n	n
Cc1[nH]n(C(C)(C)C)c(=O)c1Sc1ccccc1	n	n	n	n	50	n
COc1ccccc1NC1=C(Cl)C(=O)OC1OC(=O)c1ccco1 (stereo unspecified)	n	n	x	n	40.8	n
SMILES	Y pestis TopoI	BJeLR viability	BioA inh	CCHF vOTU inh	RecA splice inh	Mtb betalactam
O=C(O)c1ccc(CN2C(=O)c3cccc4c([N+](=O)[O-])ccc(c34)C2=O)cc1	n	73	n	x	n	x
CC1Oc2cc3c(-c4c(O)cc(O)c5c(O)c6c(cc45)OC(C)C(C)C6=O)c(O)cc(O)c3c(O)c2C(=O)C1C (stereo unspecified)	n	n	n	x	87	n
O=C1c2cccc(O)c2C(=O)c2c(O)cc(CO)cc21	x	n	x	x	n	n
COc1ccc(S(=O)(=O)N(C)C[C@H]2Oc3ncc(C#CC4(O)CCCC4)cc3C(=O)N([C@H](C)CO)C[C@H]2C)cc1	x	x	n	x	x	x
O=C(NC1CCN(CC(=O)N(c2ccccc2)c2ccccc2)CC1)c1ccc([N+](=O)[O-])cc1	n	n	n	n	n	n
Cc1cc(C)c2c(CCl)cc(=O)oc2c1	n	56	n	n	n	n
CCOC(=O)C(C)Sc1ncnc2c1nnn2-c1ccc(F)cc1 (stereo unspecified)	n	n	n	n	36.9	n
